Measurements reported in PubChem BioAssay (Tox21).
Results filed as inconclusive are left out. Activity calls are given as the source filed them. Unless noted, calls follow the shape of the dose curve; as a rule, active = well fitted curve in the direction sought with a large enough effect in the repeat runs; inconclusive = weak or mixed curves; inactive = no such curve, though single readings can be large; an effect the other way counts as inactive or inconclusive.

Columns and labels:
[1] = A CellTox Green Cytotoxicity Assay to monitor cytotoxicity in HepG2 cells - 0 hour (AID 1224882); also: nearly all actives have a fitted effect of over 35% in size
Outline: (§1)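 Read-out is fluorescence of a cyanine dye excluded from live cells that stains DNA of dead HepG2 cells, with signal proportional to cytotoxicity. Plates were read at 0, 8, 16, 24, 32 and 40 h after compound addition.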

[2] = A CellTox Green Cytotoxicity Assay to monitor cytotoxicity in HepG2 cells - 32 hour (AID 1224883); also: nearly all actives have a fitted effect of over 50% in size
Outline: as §1

[3] = A CellTox Green Cytotoxicity Assay to monitor cytotoxicity in HEK293 cells - 8 hour (AID 1224884); also: nearly all actives have a fitted effect of over 35% in size
Outline: (§2)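 Nonlytic real-time cytotoxicity: HEK293 + CellTox Green reagent plated, 5 h preincubation, pintool compound addition (23 nL in DMSO), 37 C for 40 h, fluorescence measured at successive time points.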

[4] = qHTS RealTime-Glo MT Cell Viability Assay in HepG2 cells - 16 hour (AID 1224885); also: nearly all actives have a fitted effect of over 50% in size
Outline: (§3)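 HepG2 suspension premixed with RealTime-Glo reagents is plated at 600 cells per well and left 5 h at 37 C/5% CO2. Compounds in DMSO then go in, and bioluminescence reflecting viable cell number is recorded over 40 h.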

[5] = qHTS RealTime-Glo MT Cell Viability Assay in HEK293 cells - 24 hour (AID 1224886); also: top concentration of the series differs between compounds; nearly all actives have a fitted effect of over 50% in size
Outline: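 Reads taken at 0, 8, 16, 24, 32 and 40 h from the same wells. HEK293 cells (600/well) carried RealTime-Glo reagents from seeding, with compound added after a 5 h settle at 37 C.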

[6] = qHTS RealTime-Glo MT Cell Viability Assay in HEK293 cells - 8 hour (AID 1224887); also: top concentration of the series differs between compounds; nearly all actives have a fitted effect of over 50% in size
Outline: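 Cells were seeded together with NanoLuc luciferase and a prosubstrate that viable cells reduce to a luciferase substrate. After a 5 h incubation at 37 C/5% CO2, compounds were added and luminescence was measured repeatedly during 40 h of treatment.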

[7] = A CellTox Green Cytotoxicity Assay to monitor cytotoxicity in HEK293 cells - 16 hour (AID 1224888); also: nearly all actives have a fitted effect of over 35% in size
Outline: as §2

[8] = A CellTox Green Cytotoxicity Assay to monitor cytotoxicity in HepG2 cells - 8 hour (AID 1224890); also: nearly all actives have a fitted effect of over 45% in size
Outline: as §1

[9] = qHTS assay to identify small molecule antagonists of the androgen receptor (AR) signaling pathway using the MDA cell line in the presence of 0.5 nM R1881 - cell viability counter screen (AID 1259242); also: nearly all actives have a fitted effect of over 45% in size
Outline: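 Counter screen for cytotoxicity run in the same wells as the AR antagonist reporter screen: MDA-kb2 cells were treated 16 hr with test compounds and 0.5 nM R1881, then live-cell protease activity was measured by fluorescence.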

[10] = qHTS assay to identify small molecule phospholipidosis (PLD) inducers (AID 1259344; active = well fitted curve in the direction sought with a large enough effect; an effect the other way counts as inactive or inconclusive)
Outline: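 HepG2 cells on collagen I, attached 4 h at 37 C, were co-treated with compound and LipidTOX Red dye for 24 h at 37 C, then fixed with paraformaldehyde plus Hoechst 33342 and imaged by high-content microscopy for phospholipid accumulation.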

[11] = qHTS assay to identify small molecule HDAC inhibitors (AID 1259364); also: nearly all actives have a fitted effect of over 45% in size; also: potency is read from the fitted curve at half-maximal effect
Outline: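 Luminescence from a cell-permeant luminogenic class I/II HDAC substrate reports endogenous deacetylase activity in intact HCT-116 cells treated with compounds for 2 h.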

[12] = qHTS assay to identify small molecule HDAC inhibitors - cell viability counter screen (AID 1259365)
Outline: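 To flag cytotoxic hits, 1,500 wild-type HCT-116 cells per well, plated the day before, receive test compounds for 2hr at 37 C before CellTiter-Glo reagent and a luminescence read.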

[13] = qHTS assay to identify small molecule agonists of the sonic hedgehog signaling (Shh) pathway - cell viability counter screen (AID 1259366); also: nearly all actives have a fitted effect of over 50% in size
Outline: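 Fluorescence from CellTiter-Fluor reports live cells in this counter screen. NIH/3T3-derived Gli1-Luc reporter cells receive test compounds for 24hr at 37C; reagent goes in at 23hr.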

[14] = qHTS assay to identify small molecule antagonists of the sonic hedgehog signaling (Shh) pathway - cell viability counter screen (AID 1259367); also: nearly all actives have a fitted effect of over 55% in size
Outline: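 NIH/3T3-derived Gli1-Luc reporter cells (2,000 per well) rested 4 hr at 37 C, then received DMSO compounds plus conditioned medium. After 23 hr of treatment, CellTiter-Fluor was added for 1 hr at 37C and fluorescence read.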

[15] = qHTS assay to identify small molecule agonists of the sonic hedgehog signaling (Shh) pathway (AID 1259368; calls by dose curve;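 also: NIH/3T3-derived 3T3Gli1-Luc cells carrying a stable Gli1-driven firefly luciferase reporter; series mostly up to about 92 µM; nearly all actives have a fitted effect of over 15% in size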)
Outline: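 3T3Gli1-Luc (NIH/3T3 clone, stable Gli1-Luc); 4 hr pre-incubation, then cpd in DMSO 24 hr, 37 C/5% CO2; luciferase reagent 30 min RT; luminescence.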

[16] = qHTS assay to identify small molecule antagonists of the sonic hedgehog signaling (Shh) pathway (AID 1259369; calls by dose curve; also: nearly all actives have a fitted effect of over 45% in size)
Outline: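 3T3Gli1-Luc, conditioned-medium-stimulated, 24hr cpd, 37C/5% CO2; Gli1-driven firefly Luc luminescence after 30min RT with luciferase reagent. Cells plated 4hr before cpd.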

[17] = qHTS RealTime-Glo MT Cell Viability Assay in HepG2 cells - 0 hour (AID 1224889); also: nearly all actives have a fitted effect of over 50% in size
Outline: as §3

[18] = qHTS assay to identify small molecule antagonists of the estrogen receptor alpha (ER-alpha) signaling pathway using the BG1 cell line in the presence of 0.1 nM 17-beta-estradiol - cell viability counter screen (AID 1259241); also: nearly all actives have a fitted effect of over 40% in size
Outline: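 CellTiter-Fluor read (30 min, 37C) on ER-alpha/ERE-luc VM7Luc4E2 cells; 22 hr compound treatment; agonist 0.1 nM E2 final; same-well multiplex.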

[19] = target: Estrogen receptor (Homo sapiens) (UniProt P03372); assay: qHTS assay to identify small molecule antagonists of the estrogen receptor alpha (ER-alpha) signaling pathway using the BG1 cell line in the presence of 0.1 nM 17-beta-estradiol (AID 1259244); also: nearly all actives have a fitted effect of over 50% in size
Outline: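 Cells: VM7Luc4E2, endogenous ER-alpha, 4x ERE-luc stable. Pre-culture 5 d, phenol red-free, charcoal-stripped FBS. Plated 24 h, compound + E2 0.1 nM final, 22 h 37C/5% CO2. Readout ONE-Glo luminescence.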

Measured: Potency

Chain of Estrogen receptor (Homo sapiens) (P03372 whole entry, looked up): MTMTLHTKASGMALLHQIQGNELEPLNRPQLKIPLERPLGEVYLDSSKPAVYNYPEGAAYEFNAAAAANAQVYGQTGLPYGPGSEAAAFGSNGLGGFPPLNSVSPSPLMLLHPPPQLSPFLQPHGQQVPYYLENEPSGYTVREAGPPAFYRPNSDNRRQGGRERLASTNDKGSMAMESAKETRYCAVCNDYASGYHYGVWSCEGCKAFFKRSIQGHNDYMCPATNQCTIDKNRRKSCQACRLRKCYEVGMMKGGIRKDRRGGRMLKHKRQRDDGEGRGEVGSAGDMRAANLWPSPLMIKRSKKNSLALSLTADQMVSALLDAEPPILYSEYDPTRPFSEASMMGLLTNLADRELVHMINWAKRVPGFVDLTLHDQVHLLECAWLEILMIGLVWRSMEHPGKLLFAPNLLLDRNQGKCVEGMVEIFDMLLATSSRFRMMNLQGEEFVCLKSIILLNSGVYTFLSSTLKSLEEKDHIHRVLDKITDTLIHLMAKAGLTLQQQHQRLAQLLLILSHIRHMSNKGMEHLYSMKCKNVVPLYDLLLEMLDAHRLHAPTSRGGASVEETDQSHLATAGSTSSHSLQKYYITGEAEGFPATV

Nc1ncnc2c1ncn2[C@@H]1O[C@H](CO)[C@@H](O)[C@H]1O
inactive: [1] | [2] | [3] | [4] | [5] | [6] | [7] | [8] | [9] | [10] | [11] | [12] | [13] | [14] | [15] | [16]

COc1ccc(CN(CCN(C)C)c2ncccn2)cc1
inactive: [1] | [2] | [3] | [4] | [5] | [6] | [8] | [9] | [10] | [11] | [12] | [14] | [16]

CCCCCCCCNC
inactive: [1] | [2] | [3] | [4] | [5] | [6] | [8] | [9] | [11] | [12] | [13] | [14] | [15] | [16]

OCCOc1cccc(OCCO)c1
active: [11] 24.3 µM
inactive: [1] | [2] | [3] | [4] | [5] | [6] | [7] | [8] | [9] | [13] | [14] | [15] | [16]

O=C(O)CCc1nc2ccccc2[nH]1
inactive: [1] | [2] | [3] | [4] | [5] | [6] | [17] | [8] | [18] | [9] | [19] | [10] | [11] | [12] | [14] | [15] | [16]

COC(=O)c1cc(Cl)ccc1[N+](=O)[O-]
inactive: [1] | [2] | [3] | [4] | [5] | [6] | [17] | [8] | [18] | [9] | [19] | [11] | [12] | [13] | [14] | [15] | [16]

O=C(O)c1cc(C(=O)O)cc([N+](=O)[O-])c1
inactive: [1] | [2] | [3] | [4] | [5] | [6] | [17] | [8] | [18] | [9] | [11] | [12] | [14] | [15] | [16]

CCCCCCOC(=O)c1ccccc1
inactive: [1] | [2] | [3] | [4] | [5] | [6] | [17] | [8] | [18] | [9] | [19] | [11] | [12] | [13] | [14] | [15] | [16]

C=CC(=O)OCCCCCCCCCC
inactive: [1] | [2] | [3] | [4] | [5] | [6] | [17] | [8] | [18] | [9] | [19] | [11] | [12] | [13] | [14] | [15] | [16]

O=c1c2ccccc2oc2ccccc12
active: [11] 17.2 µM
inactive: [1] | [2] | [3] | [4] | [5] | [7] | [17] | [8] | [18] | [9] | [19] | [12] | [14] | [15]

Nc1ccc(-c2ccc(F)cc2)cc1
inactive: [1] | [2] | [3] | [4] | [5] | [17] | [8] | [18] | [9] | [19] | [12] | [14] | [15] | [16]

O=C1CCCN1CCO
inactive: [1] | [2] | [3] | [4] | [5] | [7] | [8] | [18] | [9] | [19] | [11] | [14] | [15] | [16]

O=C(C1CCCCC1)N1CC(=O)N2CCCc3ccccc3C2C1 (stereo not given)
inactive: [1] | [2] | [3] | [4] | [5] | [6] | [17] | [8] | [18] | [9] | [19] | [11] | [12] | [13] | [14] | [15]

O=C(O)COCC(=O)O
inactive: [1] | [2] | [3] | [4] | [5] | [6] | [17] | [8] | [18] | [9] | [11] | [12] | [13] | [14] | [15] | [16]

COc1cccc([C@H](O)C2CCN(CCc3ccc(F)cc3)CC2)c1OC
inactive: [1] | [2] | [3] | [4] | [6] | [7] | [17] | [8] | [18] | [9] | [19] | [11] | [13] | [14] | [15]

CCCC1CCOC(C)S1 (stereo not given)
inactive: [1] | [2] | [3] | [4] | [5] | [6] | [17] | [8] | [18] | [9] | [19] | [11] | [12] | [13] | [14]
